# Several values for one entry are separate records, joined by “and”; a condition that tells them apart may be missing. Equal entries are not always repeated. Results filed as inconclusive are left out. Entries that show only a call come without a potency. Where a structure was tested more than once in an assay, its records may differ in their call. Activity calls are given as the source filed them. Unless noted, calls follow the shape of the dose curve; as a rule, active = well fitted curve in the direction sought with a large enough effect in the repeat runs; inconclusive = weak or mixed curves; inactive = no such curve, though single readings can be large; an effect the other way counts as inactive or inconclusive.
# Assays:
# [1] = qHTS assay to identify small molecule agonists of the estrogen receptor alpha (ER-alpha) signaling pathway in the presence of an antagonist - cell viability counter screen (AID 1259386);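 also: cells exposed to compounds for 22 h at 37 °C before the viability read; nearly all actives have a fitted effect of over 30% in size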; also: potency is read from the fitted curve at half-maximal effect; as to activity change, negative = cytotoxicity: series mostly up to about 92 µM
# Outline: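 Using estrogen-depleted VM7Luc4E2 cells, the 15-concentration compound series was applied together with 10.0nM ICI-182,780 and incubated 22hr at 37C/5% CO2. Cell viability was then scored by CellTiter-Fluor.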
# [2] = target: Progesterone receptor (Homo sapiens) (UniProt P06401); test: qHTS assay to identify small molecule agonists of the progesterone receptor (PR) signaling pathway (AID 1346784; calls by dose curve; also: nearly all actives have a fitted effect of over 30% in size)
# Chain of Progesterone receptor (Homo sapiens) (P06401 whole entry, looked up): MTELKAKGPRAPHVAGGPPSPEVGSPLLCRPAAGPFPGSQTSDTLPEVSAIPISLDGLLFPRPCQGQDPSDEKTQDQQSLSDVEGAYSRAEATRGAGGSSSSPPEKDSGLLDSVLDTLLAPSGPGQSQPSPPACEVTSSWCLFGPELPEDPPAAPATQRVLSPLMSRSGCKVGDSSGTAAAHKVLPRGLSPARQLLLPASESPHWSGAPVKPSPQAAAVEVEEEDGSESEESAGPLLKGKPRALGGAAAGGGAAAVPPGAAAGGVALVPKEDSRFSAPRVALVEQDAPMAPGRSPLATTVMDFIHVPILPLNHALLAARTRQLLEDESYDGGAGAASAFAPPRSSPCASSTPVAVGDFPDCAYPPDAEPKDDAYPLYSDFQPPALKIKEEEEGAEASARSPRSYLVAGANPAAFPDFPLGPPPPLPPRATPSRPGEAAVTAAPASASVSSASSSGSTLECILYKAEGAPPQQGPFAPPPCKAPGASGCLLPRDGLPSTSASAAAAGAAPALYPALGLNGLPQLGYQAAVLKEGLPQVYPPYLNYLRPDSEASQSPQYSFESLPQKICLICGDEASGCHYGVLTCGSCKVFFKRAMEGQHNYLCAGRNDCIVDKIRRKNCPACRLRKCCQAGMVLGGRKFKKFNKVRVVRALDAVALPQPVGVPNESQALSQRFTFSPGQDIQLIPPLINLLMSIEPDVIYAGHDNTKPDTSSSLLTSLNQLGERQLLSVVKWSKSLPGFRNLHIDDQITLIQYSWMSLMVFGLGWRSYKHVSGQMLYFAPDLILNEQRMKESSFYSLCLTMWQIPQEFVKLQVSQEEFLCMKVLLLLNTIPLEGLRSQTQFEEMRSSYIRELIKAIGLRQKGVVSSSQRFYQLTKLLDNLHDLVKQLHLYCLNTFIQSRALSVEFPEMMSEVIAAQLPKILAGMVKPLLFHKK
# Outline: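 PR-UAS-bla HEK 293T cells carrying a UAS-driven beta-lactamase reporter were seeded in medium with 2% charcoal-stripped FBS, preincubated 6 hr at 37C, then exposed to compounds in DMSO for 16 hr; agonism was read by LiveBLAzer B/G FRET fluorescence.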
# [3] = target: Progesterone receptor (Homo sapiens) (UniProt P06401); test: qHTS assay to identify small molecule antagonists of the progesterone receptor (PR) signaling pathway (AID 1346795; active = well fitted inhibition curve with a large enough effect in the signal ratio in the repeat runs, not every such curve was filed as active; the % refers to the signal ratio; also: potency is read from the fitted curve at half-maximal effect)
# Outline: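 PR-UAS-bla HEK293T cells carrying a UAS-driven beta-lactamase reporter were plated in medium with 2% charcoal-stripped FBS and rested 6 hr at 37C. Compounds were added with 1 nM R5020 (final) for 16 hr, then FRET substrate loaded 2 hr at room temperature.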
# [4] = qHTS assay to identify small molecule antagonists of the progesterone receptor (PR) signaling pathway - cell viability counter screen (AID 1346798); also: nearly all actives have a fitted effect of over 50% in size; also: potency is read from the fitted curve at half-maximal effect; as to activity change, negative = cytotoxicity: series mostly up to about 92 µM
# Outline: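 PR-UAS-bla HEK293T cells in medium with 2% charcoal-stripped FBS were treated with compounds plus R5020 for 16 hr at 37C. Cell viability was then read by CellTiter-Glo luminescence after 30 min at room temperature in the same wells.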
# [5] = qHTS assay to identify small molecule agonists of the progesterone receptor (PR) signaling pathway - cell viability counter screen (AID 1346799; calls by dose curve; also: nearly all actives have a fitted effect of over 45% in size; also: potency is read from the fitted curve at half-maximal effect)
# Outline: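 PR-UAS-bla HEK293T cells, 3,000 per well in medium with 2% charcoal-stripped FBS, were preincubated 6 hr at 37C, then exposed to compounds for 16 hr; viability was read as CellTiter-Glo luminescence after 30 min at room temperature.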
# [6] = qHTS assay to identify small molecule antagonists of the TGF-beta/Smad signaling pathway - cell viability counter screen (AID 1346824); also: nearly all actives have a fitted effect of over 50% in size; also: potency is read from the fitted curve at half-maximal effect
# Outline: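 SBE-bla HEK 293T cells, incubated overnight, then compound plus 0.25 ng/mL TGF-beta1 (stock added) for 5 hr at 37 C. Viability was read in the same wells by CellTiter-Glo luminescence after 30 min at room temperature.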
# [7] = qHTS assay to identify small molecule agonists of the TGF-beta/Smad signaling pathway - cell viability counter screen (AID 1346829); also: nearly all actives have a fitted effect of over 45% in size; also: potency is read from the fitted curve at half-maximal effect; as to activity change, negative = cytotoxicity: top concentration of the series differs between compounds
# Outline: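 Here the cytotoxicity of library compounds is measured in SBE-bla HEK 293T cells treated for 5 hr, using CellTiter-Glo added to wells already read for the beta-lactamase reporter.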
# [8] = qHTS assay to identify small molecule agonists of the TGF-beta/Smad signaling pathway (AID 1346859; active = well fitted activation curve with a large enough effect in the signal ratio in the repeat runs, not every such curve was filed as active; the % refers to the signal ratio; also: series mostly up to about 77 µM)
# Outline: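 HEK 293T cells stably carrying a beta-lactamase reporter driven by the Smad binding element were seeded overnight, exposed to DMSO-dissolved compounds for 5 hr at 37 C, 5% CO2, then loaded with FRET substrate for 2 hr at room temperature.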
# [9] = target: Thyrotropin-releasing hormone receptor (Homo sapiens) (UniProt P34981); test: qHTS assay to identify small molecule antagonists of the thyrotropin-releasing hormone receptor (TRHR) signaling pathway (AID 1346877; active = well fitted inhibition curve with a large enough effect in the repeat runs, not every such curve was filed as active; also: series mostly up to about 51 µM)
# Chain of Thyrotropin-releasing hormone receptor (Homo sapiens) (P34981 whole entry, looked up): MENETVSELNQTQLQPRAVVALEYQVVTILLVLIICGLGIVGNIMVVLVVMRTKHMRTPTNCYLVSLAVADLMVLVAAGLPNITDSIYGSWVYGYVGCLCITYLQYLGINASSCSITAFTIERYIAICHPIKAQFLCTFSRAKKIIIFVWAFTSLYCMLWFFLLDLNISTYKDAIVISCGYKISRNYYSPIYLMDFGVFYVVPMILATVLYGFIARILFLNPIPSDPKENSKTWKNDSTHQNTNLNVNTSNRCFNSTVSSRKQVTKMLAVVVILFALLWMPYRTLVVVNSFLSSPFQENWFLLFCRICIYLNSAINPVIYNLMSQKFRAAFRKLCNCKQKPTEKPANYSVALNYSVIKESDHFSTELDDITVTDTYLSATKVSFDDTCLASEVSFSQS
# Outline: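 Calcium signal in dye-loaded TRHR/HEK293 cells; compounds added 5 min before TRH (1 nM final); fluorescence monitored 3 min at 1 s steps.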
# [10] = target: Thyrotropin-releasing hormone receptor (Homo sapiens) (UniProt P34981); test: qHTS assay to identify small molecule agonists of the thyrotropin-releasing hormone receptor (TRHR) signaling pathway (AID 1346891; calls by dose curve; also: series mostly up to about 58 µM)
# Outline: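 TRHR-expressing HEK293 cells were plated 18 h at 37 °C/5% CO2, loaded with calcium dye 2 h at 37 °C, then given compound in DMSO; fluorescence was read kinetically for 3 min at 1 s intervals.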
# [11] = Human pregnane X receptor (PXR) small molecule agonists, qHTS cell viability counter screen (AID 1346977); also: nearly all actives have a fitted effect of over 50% in size; also: potency is read from the fitted curve at half-maximal effect
# Outline: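 PXR-Luc HepG2 cells in medium with 5% charcoal-stripped FBS were pre-incubated 5hr, then exposed to compounds for 24hr at 37C. Viability was read in the same wells by CellTiter-Fluor fluorescence, reagent added after 23hr with a 1hr incubation.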
# [12] = Caspase-3/7 induction in HepG2 cells by small molecules, qHTS assay (AID 1346978); also: nearly all actives have a fitted effect of over 15% in size; also: potency is read from the fitted curve at half-maximal effect
# Outline: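 Wild-type HepG2 cells, 2,000/well, settled 5 hr at 37 C and 5% CO2, then compound-treated for 17 hr; caspase-3/7 activity read by luminescent Caspase-Glo 3/7 after 30 min at room temperature.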
# [13] = Caspase-3/7 induction in CHO-K1 cells by small molecules, qHTS cell viability counter screen (AID 1346979); also: nearly all actives have a fitted effect of over 35% in size; also: potency is read from the fitted curve at half-maximal effect
# Outline: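 Wild-type CHO-K1 cells were seeded at 1,500 per well, rested 5hr at 37 C, then exposed to compounds in DMSO. After 16hr, CellTiter-Fluor reagent was added and fluorescence read 1hr later as the viability measure.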
# [14] = Caspase-3/7 induction in HepG2 cells by small molecules, qHTS cell viability counter screen (AID 1346981); also: nearly all actives have a fitted effect of over 30% in size; also: potency is read from the fitted curve at half-maximal effect; as to activity change, negative = cytotoxicity: series mostly up to about 92 µM
# Outline: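 After a 5-hr attachment period at 37 C and 5% CO2, wild-type HepG2 cells received compounds in DMSO. Sixteen hours later CellTiter-Fluor was dispensed and the fluorescent signal quantified after a further hour.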
# [15] = target: Nuclear receptor subfamily 1 group I member 2 (Homo sapiens) (UniProt O75469); test: Human pregnane X receptor (PXR) small molecule agonists, qHTS assay (AID 1346982); also: nearly all actives have a fitted effect of over 35% in size
# Chain of Nuclear receptor subfamily 1 group I member 2 (Homo sapiens) (O75469 whole entry, looked up): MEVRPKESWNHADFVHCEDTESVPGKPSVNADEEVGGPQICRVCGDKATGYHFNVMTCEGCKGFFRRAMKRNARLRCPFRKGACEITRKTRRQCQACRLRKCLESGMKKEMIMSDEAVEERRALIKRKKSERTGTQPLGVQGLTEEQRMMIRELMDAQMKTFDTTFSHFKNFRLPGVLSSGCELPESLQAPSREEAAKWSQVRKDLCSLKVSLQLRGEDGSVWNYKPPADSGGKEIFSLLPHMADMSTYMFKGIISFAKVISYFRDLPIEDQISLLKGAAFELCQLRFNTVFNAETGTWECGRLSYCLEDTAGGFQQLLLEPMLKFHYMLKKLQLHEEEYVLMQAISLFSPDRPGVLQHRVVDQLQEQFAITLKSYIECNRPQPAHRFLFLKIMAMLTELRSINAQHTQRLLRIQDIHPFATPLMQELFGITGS
# Outline: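 Tox21 qHTS; PXR-Luc HepG2; compounds pinned from DMSO; 24 hr, 37 C; ONE-Glo luciferase detection, 30 min room temperature.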
# [16] = target: Cytochrome P450 2C19 (Homo sapiens) (UniProt P33261); test: Cytochrome P450 Family 2 Subfamily C Member 19 (CYP2C19) small molecule antagonists: luciferase reporter qHTS assay (AID 1671197); also: nearly all actives have a fitted effect of over 65% in size; also: potency is read from the fitted curve at half-maximal effect; as to activity change, negative = inhibition: series mostly up to about 120 µM
# Chain of Cytochrome P450 2C19 (Homo sapiens) (P33261 whole entry, looked up): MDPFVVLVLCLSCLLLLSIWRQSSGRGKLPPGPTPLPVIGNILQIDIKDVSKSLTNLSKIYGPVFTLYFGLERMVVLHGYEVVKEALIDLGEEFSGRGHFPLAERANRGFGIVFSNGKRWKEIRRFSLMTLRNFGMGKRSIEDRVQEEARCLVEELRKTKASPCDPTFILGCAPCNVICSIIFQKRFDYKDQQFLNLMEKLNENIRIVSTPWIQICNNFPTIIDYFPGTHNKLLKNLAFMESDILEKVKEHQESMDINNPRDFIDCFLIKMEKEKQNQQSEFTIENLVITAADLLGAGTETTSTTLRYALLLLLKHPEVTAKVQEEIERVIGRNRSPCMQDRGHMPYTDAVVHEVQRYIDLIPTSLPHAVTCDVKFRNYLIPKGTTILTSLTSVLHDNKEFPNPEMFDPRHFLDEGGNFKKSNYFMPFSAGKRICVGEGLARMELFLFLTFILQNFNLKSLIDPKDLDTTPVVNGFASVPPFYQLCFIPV
# Outline: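 Light output is proportional to CYP2C19 activity: proluciferin substrate is converted to luciferin, then detected by a luciferin detection reagent that also stops the 1 h, 37C NADPH-driven reaction. Ketoconazole serves as positive control.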
# [17] = Caspase-3/7 induction in CHO-K1 cells by small molecules, qHTS assay (AID 1346980); also: nearly all actives have a fitted effect of over 15% in size; also: potency is read from the fitted curve at half-maximal effect
# Outline: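 Wild-type CHO-K1 cells exposed to compounds for 17hr at 37 C, 5% CO2. Caspase-3/7 activity then measured by Caspase-Glo 3/7 luminescence after 30min at room temperature.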
# [18] = target: Cytochrome P450 2D6 (Homo sapiens) (UniProt P10635); test: Cytochrome P450 Family 2 Subfamily D Member 6 (CYP2D6) small molecule antagonists: luciferase reporter qHTS assay (AID 1671196); also: series mostly up to about 120 µM; nearly all actives have a fitted effect of over 50% in size
# Chain of Cytochrome P450 2D6 (Homo sapiens) (P10635 whole entry, looked up): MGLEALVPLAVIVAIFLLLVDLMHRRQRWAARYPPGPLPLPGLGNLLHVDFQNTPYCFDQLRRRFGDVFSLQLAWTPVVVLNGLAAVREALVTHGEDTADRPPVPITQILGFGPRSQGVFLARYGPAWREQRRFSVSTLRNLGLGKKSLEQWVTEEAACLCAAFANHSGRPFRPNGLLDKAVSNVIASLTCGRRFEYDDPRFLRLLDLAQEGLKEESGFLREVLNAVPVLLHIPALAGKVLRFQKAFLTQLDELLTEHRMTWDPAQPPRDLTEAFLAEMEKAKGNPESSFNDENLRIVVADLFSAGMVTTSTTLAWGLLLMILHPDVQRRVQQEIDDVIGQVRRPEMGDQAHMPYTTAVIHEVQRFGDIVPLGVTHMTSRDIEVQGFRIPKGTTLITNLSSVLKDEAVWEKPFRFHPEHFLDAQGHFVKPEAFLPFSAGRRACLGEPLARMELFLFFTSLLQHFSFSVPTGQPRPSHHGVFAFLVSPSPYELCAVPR
# Outline: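 Room-temperature luminescent CYP2D6 activity assay: compound preincubated 10 min with enzyme–substrate mix, NADPH-initiated reaction 1 h, detection reagent 20 min before reading.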
structure (smiles),measurement,setting,value
O=C(O[C@@H]1Cc2c(O)cc(O)cc2O[C@@H]1c1cc(O)c(O)c(O)c1)c1cc(O)c(O)c(O)c1,Potency,[1],54.6 µM (active) and 46.8 µM (active)
same,Potency,[2],inactive
same,Potency,[3],inactive
same,Potency,[4],inactive
same,Potency,[5],inactive
same,Potency,[6],inactive
same,Potency,[7],inactive
same,outcome,[8],inactive
same,Potency,[9],inactive
same,Potency,[10],inactive
same,Potency,[11],35.5 µM (active)
same,Potency,[12],inactive
same,Potency,[13],30.7 µM (active) and 52.5 µM (active)
same,Potency,[14],54.6 µM (active) and 29.5 µM (active)
same,Potency,[15],inactive
same,Potency,[16],50.4 µM (active) and inactive
COc1ccc(CCN2CCC(Nc3nc4ccccc4n3Cc3ccc(F)cc3)CC2)cc1,Potency,[1],39.4 µM (active) and inactive
same,Potency,[2],inactive
same,Potency,[3],18.8 µM (active)
same,Potency,[4],17.6 µM (active) and 23.7 µM (active)
same,Potency,[5],14 µM (active)
same,Potency,[6],39.8 µM (active)
same,Potency,[7],44.6 µM (active)
same,outcome,[8],inactive
same,Potency,[9],inactive
same,Potency,[10],inactive
same,Potency,[11],3.94 µM (active) and 13.3 µM (active)
same,Potency,[12],7.86 µM (active)
same,Potency,[13],7.86 µM (active) and 23.7 µM (active)
same,Potency,[17],11.1 µM (active)
same,Potency,[14],8.82 µM (active) and 29.8 µM (active)
CC(=O)CC(C)=O,Potency,[1],inactive
same,Potency,[2],inactive
same,Potency,[3],inactive
same,Potency,[4],inactive
same,Potency,[5],inactive
same,Potency,[6],inactive
same,Potency,[7],inactive
same,outcome,[8],inactive
same,Potency,[9],inactive
same,Potency,[10],inactive
same,Potency,[11],inactive
same,Potency,[12],inactive
same,Potency,[13],inactive
same,Potency,[17],inactive
same,Potency,[14],inactive
same,Potency,[15],inactive
same,Potency,[18],inactive
c1cnc2cc3c(cc2n1)C1CNCC3C1,Potency,[1],inactive
same,Potency,[2],inactive
same,Potency,[3],inactive
same,Potency,[4],inactive
same,Potency,[5],inactive
same,Potency,[6],inactive
same,Potency,[7],inactive
same,Potency,[9],inactive
same,Potency,[10],inactive
same,Potency,[11],inactive
same,Potency,[12],inactive
same,Potency,[13],inactive
same,Potency,[17],inactive
same,Potency,[14],inactive
same,Potency,[15],inactive
same,Potency,[18],inactive
same,Potency,[16],inactive
OCCN1CCNCC1,Potency,[1],inactive
same,Potency,[2],inactive
same,Potency,[3],inactive
same,Potency,[4],inactive
same,Potency,[5],inactive
same,Potency,[6],inactive
same,Potency,[7],inactive
same,outcome,[8],inactive
same,Potency,[9],inactive
same,Potency,[10],inactive
same,Potency,[11],inactive
same,Potency,[12],inactive
same,Potency,[13],inactive
same,Potency,[17],inactive
same,Potency,[14],inactive
same,Potency,[15],inactive
same,Potency,[18],inactive
same,Potency,[16],inactive
C[N+]1([O-])CCOCC1,Potency,[1],inactive
same,Potency,[2],inactive
same,Potency,[3],inactive
same,Potency,[4],inactive
same,Potency,[5],inactive
same,Potency,[6],inactive
same,Potency,[7],inactive
same,outcome,[8],inactive
same,Potency,[9],inactive
same,Potency,[10],inactive
same,Potency,[11],inactive
same,Potency,[12],inactive
same,Potency,[13],inactive
same,Potency,[14],inactive
same,Potency,[15],inactive
same,Potency,[18],inactive
NC(Cc1ccc(Cl)cc1)C(=O)O (stereo unspecified),"activity change, negative = cytotoxicity",[1],2.8% [at 0.349 µM] (inactive)
same,activation,[2],-4.74% [at 0.349 µM] (inactive)
same,"activity change, negative = inhibition",[3],-0.261% [at 0.348 µM] (inactive)
same,"activity change, negative = cytotoxicity",[4],-9.96% [at 0.348 µM] (inactive)
same,"activity change, negative = cytotoxicity",[5],-7.43% [at 0.349 µM] (inactive)
same,"viability change, negative = cytotoxic",[6],4.44% [at 0.29 µM] (inactive)
same,"activity change, negative = cytotoxicity",[7],-10.5% [at 0.29 µM] (inactive)
same,activation,[8],0.242% [at 0.29 µM] (inactive)
same,"activity, negative = inhibition",[9],-6.16% [at 0.194 µM] (inactive)
same,activation,[10],0.0344% [at 0.218 µM] (inactive)
same,"activity change, negative = cytotoxicity",[11],6.84% [at 0.349 µM] (inactive)
same,caspase activation,[12],-0.871% [at 0.349 µM] (inactive)
same,"activity change, negative = cytotoxicity",[13],10.4% [at 0.349 µM] (inactive)
same,caspase-3/7 activation,[17],1.39% [at 0.349 µM] (inactive)
same,"activity change, negative = cytotoxicity",[14],-2.01% [at 0.349 µM] (inactive)
same,activation,[15],-5.94% [at 0.349 µM] (inactive)
same,"activity change, negative = inhibition",[18],-0.77% [at 0.435 µM] (inactive)
